Reference: PubChem BioAssay (Tox21)
Records with an inconclusive call do not appear. Entries that show only a call come without a potency. Unmarked numbers belong to inactive results. The source made the active and inactive calls. Calls follow the shape of the dose curve; as a rule, active = well fitted cell-killing curve with a large enough effect in the repeat runs; inconclusive = weak or mixed curves, or effect the other way; inactive = flat fitted curve, though single readings scatter.

Test: Caspase-3/7 induction in HepG2 cells by small molecules, qHTS cell viability counter screen (AID 1346981); also: nearly all actives have a fitted effect of over 30% in size
Details: CellTiter-Fluor fluorescence, 17 h; series mostly up to 92.4 µM; activity change, negative = cytotoxicity: at the top concentration
Description: U.S. Tox21 Program National Center for Advancing Translational Sciences [NCATS] NIH Chemical Genomics Center [NCGC] U.S. Environmental Protection Agency [EPA] National Institutes of Environmental Health Sciences [NIEHS] National Toxicology Program [NTP] U.S. Food and Drug Administration [FDA] Tox21 Assay Overview: Apoptosis is a process of programmed cell death and plays a central role in the development of multicellular organisms. It is a highly regulated process and induces cell death by activating caspases, which are the members of cysteine aspartic acid-specific protease (caspase) family. Caspases involved in apoptosis are classified by their mechanism of action as initiator caspases (caspase-2, -8, -9 and -10) and executioner caspases (caspase-3, -6, and -7). Inhibition of apoptosis results in number of cancers, autoimmune diseases, inflammatory diseases and viral infection. To identify small molecule compounds that induce apoptosis, a homogeneous, luminescent Caspase-Glo 3/7 assay was used. Wild type HepG2 cells were used to screen Tox21 libraries for identifying caspase-3/7 activity inducers. Also cytotoxicity of the compounds was tested in parallel by measuring the cell viability using CellTiter-Fluor assay system in the same wells.
Tox21 Assay Protocol Summary: HepG2 cells were dispensed at 2,000 per well in 5uL of culture medium into white solid bottom 1536-well plates (Corning Life Sciences, Corning, NY) using a Multidrop Combi (Thermo Scientific, Waltham, MA) dispenser. The assay plates were incubated at 37 C and 5% CO2 for 5hr, and then 23nL of compounds dissolved in DMSO and positive control were transferred using a Pintool station ([…], San Diego, CA). The assay plates were incubated at 37C and 5% CO2 for 17hr. For cytotoxicity read, after 16hr incubation at 37C, 1uL CellTiter-Fluor reagent (Promega Corporation, Madison, WI) was added to each well of the assay plates using Flying Reagent Dispenser (FRD, Aurora Discovery, San Diego, CA). After 1hr incubation at 37C and 5% CO2, the fluorescence signal was quantified using a ViewLux plate reader (PerkinElmer, Shelton, CT).

| SMILES | Potency | activity change, negative = cytotoxicity [%] |
| --- | --- | --- |
| CON(C)C(=O)Nc1ccc(Cl)c(Cl)c1 | inactive | – |
| CC(C)C1(C)N=C(c2nc3ccccc3cc2C(=O)O)NC1=O (stereo not given) | inactive | – |
| CC1C=[C-]C=C1.[C-]#[O+].[C-]#[O+].[C-]#[O+].[Mn] | inactive | – |
| O=[N+]([O-])c1ccc(Oc2ccc(Cl)cc2Cl)cc1 | inactive | – |
| CCCCOC(=O)c1ccccc1C(=O)OCCCC | inactive | – |
| CCCCN(CC)C(=O)SCCC | inactive | – |
| O=C1CCCN1 | inactive | – |
| CC(C)OC(=O)Nc1cccc(Cl)c1 | inactive | – |
| C#CC(C)(C)NC(=O)c1cc(Cl)cc(Cl)c1 | inactive | – |
| CCCCN(CCCC)SN(C)C(=O)Oc1cccc2c1OC(C)(C)C2 | inactive | – |
| O=[N+]([O-])c1ccccc1 | inactive | – |
| O=C(O)c1ccccn1 | inactive | – |
| CC(=O)C=C(C)C | inactive | – |
| CC(C)NC(=O)N1CC(=O)N(c2cc(Cl)cc(Cl)c2)C1=O | – | 8.55 |
| CCOP(=S)(OCC)SCCSCC | inactive | – |
| C=CC(N)=O | inactive | – |
| CC(C)(C)OOC(C)(C)C | inactive | – |
| c1ccc(OP(Oc2ccccc2)Oc2ccccc2)cc1 | inactive | – |
| COC(=O)c1ccccc1N | inactive | – |
| CCOP(OCC)OCC | inactive | – |

| SMILES | Potency | activity change, negative = cytotoxicity [%] |
| --- | --- | --- |
| COC(=O)c1ccccc1C(=O)OC | inactive | – |
| CN(C)CCO | inactive | – |
| Cc1ccccc1O | inactive | – |
| Oc1ccccc1Cl | inactive | – |
| C#CCN(C)[C@H](C)Cc1ccccc1 | inactive | – |
| Cc1[nH]c(=O)n(C(C)(C)C)c(=O)c1Cl | inactive | – |
| Cc1ccc(N)cc1Cl | inactive | – |
| CC(C)=C[C@@H]1[C@@H](C(=O)OCc2coc(Cc3ccccc3)c2)C1(C)C | inactive | – |
| O=C(NC(=O)c1c(F)cccc1F)Nc1cc(Cl)c(OC(F)(F)C(F)C(F)(F)F)cc1Cl (stereo not given) | inactive | – |
| Clc1cccc(Cl)c1Cl | inactive | – |
| CC(C)C#N | inactive | – |
| CCOC(=O)c1ccccc1C(=O)OCC | – | 3.13 |
| Nc1ccccc1C(=O)O | inactive | – |
| Nc1c(Cl)c(Cl)nc(C(=O)O)c1Cl | inactive | – |
| COP(N)(=O)SC (stereo not given) | inactive | – |
| CC(C)(C)OOC(=O)c1ccccc1 | inactive | – |
| ClCc1cccnc1 | inactive | – |
| Nc1ccc(Oc2ccc(N)cc2)cc1 | inactive | – |
| ClCCBr | inactive | – |
| O=c1[nH]c(=O)[nH]c(=O)[nH]1 | inactive | – |
